From PubChem BioAssay
NR2F2 inh: NR2F2 transcriptional activity inhibitors, primary screen, cell-based, luciferase reporter, HEK293T, luminescence | inhibition, % at 8.6 µM | actives 0.7% (n = 370,000) | COUP transcription factor 2 (Homo sapiens), P24468 | HEK293T NGFI-A luciferase reporter;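 active = inhibition above a per-plate cutoff, mean inhibition of test wells between control levels plus 3 SD, cut at about 38% in these data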;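 note: cells cotransfected with COUP-TFII expression vector driving the NGFI-A reporter; 0% = median of COUP-TF2 test wells and 100% = reporter-only cells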
NCOA1 inh: SRC1 coactivator transcriptional activity inhibitors, primary screen, cell-based, luminescence; HEK293 GAL4-SRC1 luciferase reporter; inhibition, % at 3.6 µM; actives 0.12% (n = 360,000);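 active = inhibition above the campaign mean plus 3 SD, with each screening campaign given its own cutoff, cut at about 60% in these data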;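 note: 0% = DMSO treated cells and 100% = gossypol at 36 µM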
SRC3 inh: SRC3 coactivator transcriptional activity inhibitors, primary screen, cell-based, luminescence | Nuclear receptor coactivator 3 (Homo sapiens), Q9Y6Q9 | HEK293 GAL4-SRC3 luciferase reporter | inhibition, % at 3.6 µM | actives 0.17% (n = 360,000) | AID 588352, 2011;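 active = inhibition above a per-campaign cutoff, the mean of all compounds plus 3 SD, cut at about 60% in these data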;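 note: 0% = DMSO-treated cells and 100% = gossypol-treated cells at 36 µM; higher means less SRC3-driven luciferase light from the GAL4 reporter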
NR5A2 inv ag: LRH-1 (NR5A2) inverse agonists, primary screen, cell-based, luminescence, HEK293T, StAR-luciferase reporter. Nuclear receptor subfamily 5 group A member 2 (Homo sapiens), O00482. LRH-1 transfected, 24 h. inhibition, % at 3.6 µM. actives 0.13% (n = 360,000). AID 602396, 2012;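 active = inhibition above the mean inhibition of all tested compounds plus 3 SD, cut at about 73% in these data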;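 note: 0% = DMSO wells and 100% = reporter-only cells lacking LRH-1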
Gli-Sufu antag: Gli-Sufu pathway antagonists, primary screen, luciferase luminescence, Sufu-KO-LIGHT cells, uHTS | Sufu-KO-LIGHT fibroblasts, Gli luciferase reporter luminescence | inhibition, % at 5 µM | actives 0.74% (n = 340,000) | AID 588413, 2011;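 active = inhibition above about 55%, limit read from the data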;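 note: 0% = DMSO-treated cells and 100% = wells with medium but no cells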
NCOA2 inhibitor: inhibition of GAL4-SRC2 driven luciferase reporter, primary screen, SRC2 inhibitor project, cell-based, luminescence; AID 651957, 2012; Nuclear receptor coactivator 2 (Homo sapiens), Q15596; actives 0.17% (n = 370,000); inhibition, % at 9 µM; HEK293 GAL4-SRC2 luciferase reporter;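 active = inhibition above the mean inhibition of all tested compounds plus 3 SD, set per campaign, cut at about 52% in these data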;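 note: 0% = DMSO treated cells and 100% = cells given Gossypol at 36 µM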
VP16 Luc counter: Gal4-VP16 luciferase reporter inhibitors, counter-screen for COUP-TFII antagonist project, cell-based, luminescence, HEK293. AID 687007, 2013. actives 25% (n = 2,500). shares compounds with NR2F2 inh. inhibition, % at 8.5 µM; in the data active = inhibition above about 13%
NR2F2 inh conf: NR2F2 transcriptional activity inhibitors, confirmation, cell-based, luciferase reporter, HEK293, triplicate. HEK293 NGFI-A luciferase reporter, luminescence. inhibition, % at 8.5 µM. actives 45% (n = 2,500). AID 687008, 2013. shares compounds with NR2F2 inh;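 active = mean inhibition over three repeats above a set limit taken from the earlier primary screen, cut at about 38% in these data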;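 note: 100% = cells given the luciferase reporter alone without the COUP-TF2 vector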
* hit, by the source's call; · = no result given. In the library only some 1.3% were active in any assay of this set; here they are far more common.

SMILES	NR2F2 inh	NCOA1 inh	SRC3 inh	NR5A2 inv ag	Gli-Sufu antag	NCOA2 inhibitor	VP16 Luc counter	NR2F2 inh conf
c1ccc(-c2cc(-c3ccccc3)[n+](-c3ccccc3)c(-c3ccccc3)c2)cc1	73*	35	66*	57	73*	17	15*	45*
CC(O)C1C=CC=CC(=O)OC2CC3OC4C5OC5(C)C(O)CC4(COC(=O)C(O)C(C)CCO1)C2(C)C31CO1 (centres undefined)	92*	96*	94*	100*	92*	73*	25*	92*
COc1ccc(-n2nnnc2C(c2cc3ccccc3o2)N2CCC(n3c(=O)[nH]c4ccccc43)CC2)cc1 (centres undefined)	99*	37	60	44	·	42	-3	60*
Cc1ccc(Cn2nc(C(=O)Nc3ccc(Br)cc3)cc2C)cc1	53*	-41	-39	14	-4	-37	-143	19
O=C1C(Cc2cnc[nH]2)NC(=S)N1c1ccccc1 (centres undefined)	-8	-3	12	-1	3	-23	·	·
Cn1cccc1/C=C1\C(=O)NC(=O)N(Cc2ccccc2)C1=O	-7	-44	-118	-15	39	-35	·	·
CC(=O)OC1CCC2(C)C(CCC3C4CC(N5CC5)C(C(C)=O)C4(C)CC(=O)C32)C1 (centres undefined)	4	-4	11	-3	-24	-39	·	·
C[C@@H]1O[C@@H](O[C@H]2C[C@@H](O)[C@]3(CO)[C@@H]4C(CC[C@]3(O)C2)[C@@]2(O)CC[C@H](C3COC(=O)C3)[C@@]2(C)C[C@H]4O)[C@H](O)[C@H](O)[C@H]1O (some centres undefined)	64*	49	67*	99*	-3	3	14*	58*
CCOC(=O)[C@]12Cc3ccc(C)cc3[C@H]1N(C1CCCCC1)C(=O)c1ccccc12	50*	·	·	52	·	-3	17*	30
CC(C)(C)NC(=O)CN1C(=O)[C@@H](Cc2c[nH]c3ccccc23)N=C(c2ccccc2)c2ccccc21	3	·	·	·	·	5	·	·
CCOC(=O)C1=C(C(=O)OCC)C2(c3ccccc3)c3ccccc3C1(C)N2C (centres undefined)	7	·	·	·	·	-11	·	·
Oc1ccccc1-[n+]1c(-c2ccccc2)cc(-c2ccccc2)cc1-c1ccccc1	7	7	9	11	24	-12	·	·
COc1ccc2c(c1OC)CN1CCc3cc4c(cc3[C@H]1C2)OCO4	·	6	2	-10	40	·	·	·
CN(c1ccc(OCC(=O)N2CCN(C/C=C/c3ccccc3)CC2)cc1)S(=O)(=O)c1cccs1	38*	7	21	10	13	-6	7	38*
COC(=O)C1=C(c2ccc(OC(F)(F)F)cc2)C[C@@H]2CC[C@H]1N2C(=O)N1CCc2cc(OC)c(OC)cc2C1	15	·	·	·	·	-1	·	·
COc1ccc(Cc2nccc3cc(OC)c(OC)cc23)cc1OC	40*	10	4	36	33	-11	-3	14
O=C(Nc1ccc(OC(=O)N2CCCCC2)cc1)N1CCOCC1	78*	44	48	56	16	84*	29*	19
CC(C)CCC1(CCO)C(=O)NC(=S)NC1=O	-4	5	-7	-1	1	6	·	·
